Experimental findings from PubChem BioAssay AID652017 (The Scripps Research Institute Molecular Screening Center, 2013) are described below.

Hit rate of the full screen: of about 370,000 compounds, about 3,800 (1%) were called active. What follows is part of a selection rich in actives, with near analogues and random picks from the rest. Values without a mark were called inactive. Rule as the data show it: active = activation above about 7.8%; inactive = the rest.

The nature of the assay: SMARCA2 (BRM) function activators, primary screen, cell-based, luminescence, high throughput (AID 652017).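 Also: 0% = vehicle wells and 100% = reference activator wells.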 Particulars: MG213 cells, MMTV-luciferase reporter, dexamethasone, overnight; at 9.1 µM; hits give high values.
Consider `Cc1ccc(S(=O)(=O)c2c[nH]c3ccc(Cl)cc3c2=O)cc1`, for which the activation was 10.9% (active). The figure for `COC(=O)[C@]12C[C@H](CC(=O)NCc3cccc4ccccc34)C(=O)N(CCc3ccc(OC)c(OC)c3)C1=C[C@H](C1CCCC1)O[C@@H]2C` is -1.03%; for `Cc1cc(=O)[nH]c(SCC(=O)Nc2ccc(Cl)cc2C)n1` it is -2.94%; for `COc1ccc(CSc2nnc(-c3cccc(C)c3)n2C)cc1` it is -2.04%. Under `CC(C)N1CCCCC(NC(=O)c2ccc3ccccc3c2)C1=O` (stereo not drawn) stands -1.33%; under `O=C(C[C@H]1CC[C@@H](NC(=O)c2ccncc2)[C@@H](CO)O1)NCC1CC1`, -1.73%.

`N#Cc1ccc(OC[C@@H](O)CN2CCC(C(O)(c3ccccc3)c3ccccc3)CC2)c(F)c1`: the activation was 1.41%. For the molecule `COc1ccc(N(CC(=O)NC(C)(C)C)C(=O)c2ccco2)cc1`, the activation is -1.03%.

For `C=CCN1C(=O)[C@@H](CC(=O)NCCCCc2ccccc2)[C@]2(C(=O)OCC)CCCCC/C=C/12`, the activation is -5.79%. The figure for `Cc1cc(C(=O)NNC(=S)NC(C)c2ccccc2)cs1` (stereo not drawn) is -0.96%.

With `COc1ccc(C(CNC(=O)c2ccc(S(=O)(=O)Nc3ccccc3F)cc2)N(C)C)cc1` (stereo not drawn), the activation is 8.4% (active).

In the case of `COc1ccc(S[C@]2(C(=O)N(C)C)CC(=O)N(c3ccc(OC)cc3)[C@@H]2c2ccc(OC)cc2)cc1`, the activation was 2.23%. As to `COc1ccc(-c2cc(-c3nnc(SCC(=O)Nc4cccc5ccccc45)n3N)[nH]n2)cc1`, the activation is -3.63%.

`Cc1cc(C)cc(NC(=O)N2CCC(N(C)CCC(C)C)CC2)c1`: the activation is -3.63%. As to `O=C1Nc2ccccc2-n2nnnc2C1N1CCN(c2cccc(C(F)(F)F)n2)CC1` (stereo not drawn), the activation was 3.09%.

Regarding `CC(C)(C)c1ccc(CSc2nnc(-c3cccs3)o2)cc1`, the activation is -1.53%. The figure for `O=C(CSc1nnc(-c2ccccn2)n1-c1ccccc1)Nc1ccc2cn[nH]c2c1` is 0.38%; for `CCOC(=O)[C@]12CCCCC/C=C\1N(Cc1ccc(OC)cc1)C(=O)[C@H]2CC(=O)NCCCN1CCCC1=O` it is -2.38%. The figure for `Fc1ccc(/C=N/Nc2nc(-c3cccnc3)nc3ccccc23)cc1` is 11.3% (active); for `O=C(CNC(=O)c1cc2c(s1)CCC2)Nc1ccccc1Br` it is 3.62%. The figure for `CCCC(=O)N1c2ccc(-c3csc(N)n3)cc2CC1C` (stereo not drawn) is 13.2% (active); for `Cc1cc(Br)cn2c(Cc3ccccc3C(F)(F)F)c(-c3ccc(Cl)cc3)nc12` it is 3.06%. Regarding `Cc1ccc(Nc2cc(C)nc3c(C)ccc([N+](=O)[O-])c23)cc1`, the activation was -1.39%. Under `COc1ccc(N2CCN(CCNS(=O)(=O)c3ccc(Cl)s3)CC2)cc1` stands 0.84%.

On to `COc1cccc(C(=O)Nc2cc3c(cc2Br)OCCCO3)c1`, for which the activation is 11% (active). The figure for `Cc1ccc(S(=O)(=O)NC2CCCCCC2)cc1C(N)=O` is -2.18%. Take `Cc1ccc(Cn2cc(COC(=O)N(C)Cc3ccccc3)nn2)cc1`: the activation is -1.94%. Take `COc1ccc(S(=O)(=O)NC(=O)C2(C)CCN2C(=O)c2ccccc2CCc2ccccc2)cc1` (stereo not drawn): the activation is -0.47%.

Consider `O=C(NC1CCC1)c1ccc(C#Cc2cccc(F)c2)c[n+]1[O-]`, for which the activation is -2.93%.

Take `COc1ncnc2c1ncn2CCCNCCN1CCOCC1`: the activation is -1.94%.

In the case of `COc1c(O)cc2oc(-c3ccc(O)c(O)c3)cc(=O)c2c1O`, the activation was 8.25% (active).

As for `CCOC(=O)C1=C(C)NC2=C(C(=O)CC(C)(C)C2)C1c1ccc2c(c1)OCO2` (stereo not drawn), the activation was -5.79%. For the molecule `CC(C)(C)OC(=O)NCc1cc(F)ccc1/C=C/S(=O)(=O)NCCc1ccccc1`, the activation was -3.29%. Under `COC(=O)C1=C(C)N(Cc2ccccc2C(F)(F)F)C(=NCC2CC2)NC1c1cccc(Cl)c1` (stereo not drawn) stands -1.87%; under `c1ccc(Cc2nn3c(Cn4cnc5ccccc54)nnc3s2)cc1`, -3.67%; under `Cc1cc(OC(=O)c2ccccc2)c([N+](=O)[O-])c(=O)[nH]1`, 7.86% (active). Under `CC(=O)Nc1nc2ncccn2c1-c1ccc(C(F)(F)F)cc1` stands -1.69%; under `COc1ccc(CNS(=O)(=O)c2ccc(NC(=O)N3CCCCC3)cc2)cc1`, -3.18%; under `CCOc1ccc(-n2c(SCC(=O)Nc3cc(C)c(NC(=O)c4ccccc4)cc3OC)nnc2-c2cccs2)cc1`, -4.31%.

`Cc1ccc(/C=N/NC(=O)COc2ccccc2-c2ccccc2)cc1`: the activation was -0.77%.

For `CN[C@H]1C[C@H]2c3cc(N4CCOCC4)ccc3CCN2C[C@H]1[C@H](C)O`, the activation was -3.84%. Under `COc1cccc2cc(/C(C)=N/NC(=O)c3ccco3)oc12` stands 5.77%; under `CCOC(=O)N1CCN(Cc2nc3cc(NC(=O)CC)ccc3n2CC)CC1`, -1.94%. Regarding `C[C@@H]1CN([C@H](C)CO)C(=O)CCCn2cc(nn2)CO[C@H]1CN(C)S(=O)(=O)c1ccc(Oc2ccccc2)nc1`, the activation is -2.13%.

For `CCOC(=O)C1(Cc2ccccc2)CCN(Cc2cn(C(C)=O)c3ccccc23)CC1`, the activation is -3.37%. Under `CC(=O)N1CCCN(C2=Nc3ccccc3Sc3ccccc32)CC1` stands -0.9%. For `CC(C)N1CCCCC(NC(=O)C(C)(C)C)C1=O` (stereo not drawn), the activation was 0.13%. Under `COc1ccc(-c2cc(C(F)(F)F)nc(S(C)(=O)=O)n2)cc1OC` stands -11.1%; under `Cc1ccc(-c2c(C)n([O-])c3c([n+]2=O)CCC3)cc1`, 14.5% (active). As for `COc1ccc(C(=O)N/N=c2\oc3ccccc3cc2C(N)=O)cc1`, the activation was 9.22% (active). Consider `COc1cccc(Cn2cc(COC(=O)Nc3ccc(F)cc3)nn2)c1`, for which the activation was -0.28%. The figure for `Cc1ccc(-c2nc(C3CCCN(S(=O)(=O)c4ccc(Br)s4)C3)no2)cc1` (stereo not drawn) is -5.3%; for `CC(C)CCNC(=O)c1ccc2c(Cl)c3c(nc2c1)CCC3` it is 10.7% (active).
